Screens deposited in PubChem BioAssay by National Center for Advancing Translational Sciences (NCATS).
MCF10A rerep = inducers of DNA re-replication in MCF 10A breast cells. MCF 10A DNA re-replication, Hoechst nuclear intensity, 48 h. Potency, µM (series often up to 46.1 µM), inactives show at the top dose activity, positive = re-replication, usual class: activators. hit rate 2.9% among 350,000. AID 624296; also: potency is read from the fitted curve at half-maximal effect; % of control where 0% means no effect; nearly all actives have a fitted effect of over 50% in size
SW480 rereplic = DNA re-replication induction in SW480 cells; SW480 DNA re-replication, Hoechst DNA content imaging, 48 h; Potency, µM (series often up to 46.1 µM), inactives show at the top dose re-replication activation, usual class: activators; hit rate 1.8% among 340,000; also: potency is read from the fitted curve at half-maximal effect; % of control where 0% means no effect; nearly all actives have a fitted effect of over 55% in size
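Quantitative HTS format with DMSO vehicle controls; 48 hr drug incubation at 37 C, then 40 min Hoechst staining and scanning imager measurement at 405 nm excitation.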
Giardia killer = kills Giardia lamblia; Giardia lamblia trophozoite viability; activity change, % at 7.66 µM, hits read low; hit rate 0.15% among 340,000; AID 540267; in the data active = activity change below about -80%; inconclusive = between about -30% and that limit;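 also: parasites exposed to compound for two days anaerobically before the ATP read; % is scaled to controls: 0 for no effect and ±100 for the full control effect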
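Media and compound were dispensed first, then trophozoites at 100 cells/well; plates sat 48 hrs at 37 deg C without oxygen before ATP luminescence reagent was added and read after 15-30 min at room temperature.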
KB-V1 MDR tox = KB-V1 MDR subline cytotoxicity; KB-V1 MDR cells viability, CellTiter-Glo, 72 h; Potency, µM (doses to about 46.1 µM), actives largely listed as cytotoxic; hit rate 3.4% among 400,000; AID 1347076; also: potency is read from the fitted curve at half-maximal effect; % is scaled to controls: 0 for no effect and ±100 for the full control effect; nearly all actives have a fitted effect of over 60% in size
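In this primary screen, KB-V1 cells overexpressing P-gp are incubated with library compounds (lowest to highest concentration) for 72 h at 37 degrees C before a luminescent ATP viability read.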
KB-3-1 cytotox = kills parental KB-3-1 adenocarcinoma cells; hit rate 1.4% among 400,000; AID 1347075; KB-3-1 viability, CellTiter-Glo ATP luminescence, 72 h; Potency, µM (doses to about 46.1 µM), actives largely listed as cytotoxic; also: potency is read from the fitted curve at half-maximal effect; % is scaled to controls: 0 for no effect and ±100 for the full control effect; nearly all actives have a fitted effect of over 60% in size
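Viability of parental KB-3-1 cells, measured by CellTiter-Glo luminescence, followed a 72 h incubation at 37 °C with pinned compounds in phenol-red-free DMEM containing 10% FBS.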
S-ASM inh = human S-ASM enzyme inhibition; P17405; placental ASM, HMU-PC fluorogenic substrate, 60 min; Potency, µM (highest dose often 57.5 µM), inactives show at the top dose activity change, negative = inhibition, most hits filed as inhibitors; hit rate 0.006% among 340,000; AID 504937; also: potency is read from the fitted curve at half-maximal effect
Target sequence (P17405 47-631 limits assumed): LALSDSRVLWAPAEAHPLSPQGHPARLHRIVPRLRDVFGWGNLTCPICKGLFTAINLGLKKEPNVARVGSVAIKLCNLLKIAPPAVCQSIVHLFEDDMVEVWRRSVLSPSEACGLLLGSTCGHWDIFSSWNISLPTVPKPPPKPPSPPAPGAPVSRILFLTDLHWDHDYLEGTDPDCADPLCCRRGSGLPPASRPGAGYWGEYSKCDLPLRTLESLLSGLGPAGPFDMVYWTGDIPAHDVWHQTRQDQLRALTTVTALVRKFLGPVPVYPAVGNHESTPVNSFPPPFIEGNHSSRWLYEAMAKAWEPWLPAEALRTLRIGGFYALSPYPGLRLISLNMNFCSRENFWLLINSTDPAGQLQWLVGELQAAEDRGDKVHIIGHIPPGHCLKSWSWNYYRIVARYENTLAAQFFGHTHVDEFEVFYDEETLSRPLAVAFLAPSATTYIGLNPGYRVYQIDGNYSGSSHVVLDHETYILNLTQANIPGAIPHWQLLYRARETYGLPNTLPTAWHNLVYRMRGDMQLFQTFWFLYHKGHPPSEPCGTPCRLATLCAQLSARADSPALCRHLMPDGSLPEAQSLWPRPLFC
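HMU-PC0 cleavage (9 uM final) by human placental ASM, 60 min at 37 °C following 10 min compound exposure at RT; stopped at pH 10, fluorescence Ex 386/Em 447 nm.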
Starred values were filed as active, the others as inactive; i = inactive; ? = inconclusive; . = no result shown. Sampled rows, rich in hits. Any-hit rate of the full collection: about 6.9%. Unless noted, calls follow the shape of the dose curve; as a rule, active = well fitted curve in the direction sought with a large enough effect; inconclusive = small, poorly fitted or top-dose-only effect, or another doubt; inactive = no such curve, though single readings can be large; an effect the other way counts as inactive or inconclusive.

SMILES | MCF10A rerep | SW480 rereplic | Giardia killer | KB-V1 MDR tox | KB-3-1 cytotox | S-ASM inh
CCC(C)[C@H](NC(=O)Nc1ccc2c(c1)OCCO2)C(=O)O (some centres not stated) | ? | 18µM* | -23 | i | i | 3%
CCOC(=O)C(NC(=O)Nc1ccc(F)cc1)(OCC)C(F)(F)F (configuration not stated) | 4% | -5% | -4 | i | i | 0%
CCn1c(Cc2ccc(OC)cc2)nnc1SCC(=O)Nc1cccc(C(=O)OC)c1 | 12% | -6% | 2 | 5.2µM* | i | -2%
CC1(C)CC(N2CCOCC2)=CC(=[N+]2CCOCC2)C1 | -35% | 6% | 3 | i | i | 1%
O=S(=O)(Nc1ccc(N2CCCCC2)cc1)c1ccccc1 | 11% | 20% | -8 | 21µM* | i | 2%
O=C1OCCN1C(=O)[C@H]1[C@H](c2ccc(F)cc2)C(c2cccc(Cl)c2)=NN1c1ccc(Br)cc1 | ? | 1.3µM* | -25 | i | ? | i
Cn1ccnc1C(=O)c1cc(SCC(=O)NCc2ccccc2)nc2ccccc12 | 15µM* | ? | -22 | ? | ? | -6%
CC(=O)C1=C(O)C(CSCc2ccccc2)N(C)C1=O (configuration not stated) | 5% | 0% | 12 | 21µM* | i | 0%
COc1ccc(S(=O)(=O)n2nc(C)cc2C)cc1OC | 2% | -19% | -1 | i | i | 4%
O=C(Cn1cc2c(n1)CCCC2)Nc1cc(C(F)(F)F)ccc1Cl | . | . | . | i | i | .
CC(=O)/C(=N/Nc1ccccc1Cl)Sc1nnc(C(O)c2ccccc2)n1-c1ccccc1 (configuration not stated) | 1% | 1% | 22 | 16µM* | i | 4%
O=C(NCCc1ccc(Cl)cc1)c1nc(-c2cccc(F)c2)n2c1CCCCC2 | . | . | . | i | i | .
COc1ccc(OC)c(C2CC(c3ccccc3)=NN2C(=S)Nc2ccccc2)c1 (configuration not stated) | 4.1µM* | 4.6µM* | 4 | i | i | 0%
CCC(=O)Nc1cc2c(cc1Cl)-c1ccccc1C2 | 14% | 10% | 23 | i | i | 3%
O=C(Nc1ncc(Cc2cccc(Cl)c2)s1)c1cccs1 | ? | 14% | 7 | 13µM* | ? | -27%
CCN1C(=O)c2cccc3c(S(=O)(=O)N4CCC(C)CC4)ccc1c23 | 10µM* | ? | 12 | 2.1µM* | ? | 329%
CC(C)n1c(SCC(=O)NCc2ccco2)nc2c1c(=O)n(C)c(=O)n2C | 16µM* | -2% | 21 | i | i | -3%
Cc1ccc(C)c(NC(=O)CSc2nccn2-c2cccc(C)c2C)c1 | . | . | . | i | i | .
COc1ccc(NC(=O)CCNS(=O)(=O)c2ccc(Cl)c([N+](=O)[O-])c2)cc1S(N)(=O)=O | 8% | -3% | 0 | i | i | -2%
COc1ccccc1-c1nnc2n(CCc3ccccc3)c(=O)c3ccccc3n12 | . | . | . | i | i | .
Cc1ccc2nc(SCc3ccccc3)c(C=O)c(=O)n2c1 | 1% | -13% | 4 | 8.2µM* | i | -1%
CCN(C1CCCCC1)S(=O)(=O)CCNC(=O)c1ccc(OC)cc1 | . | . | . | ? | i | .
O=C(O)/C=C1\NC(=O)c2ccccc21 | -2% | 1% | -19 | i | i | 4%
O=C(COC(=O)c1ccc([N+](=O)[O-])o1)Nc1ccc(N2CCOCC2)cc1 | -16% | -17% | -5 | ? | i | 1%
CCCn1c(SCC(=O)N2c3ccccc3CCc3ccccc32)nc2c1c(=O)n(C)c(=O)n2C | 5% | -2% | 10 | 4.1µM* | i | 1%
SMILES | MCF10A rerep | SW480 rereplic | Giardia killer | KB-V1 MDR tox | KB-3-1 cytotox | S-ASM inh
Cc1ccc(C(O)(C(=O)NNc2ccccn2)c2ccc(C)cc2)cc1 | 7% | 0% | -8 | i | i | 2%
CC(C)c1nnc(NC(=O)C2CCN(C(=O)C(C)(C)C)CC2)s1 | . | . | 9 | i | i | .
CN(CC(=O)Nc1ccc(Cl)c(C(F)(F)F)c1)C(=O)c1ccc(OCC2CCCO2)cc1 (configuration not stated) | 14% | 11% | 16 | 7.3µM* | ? | -23%
CN1C(=O)C(O)(C2COC(C)(C)CC2=O)c2cc(Br)ccc21 (configuration not stated) | ? | ? | 9 | ? | 21µM* | 0%
COc1ccc(-c2nc(SCC(=O)NC3CCCCC3)n[nH]2)cc1 | ? | 16µM* | -20 | ? | ? | -1%
Cc1cc(N2C(=O)C(O)=C(C(=O)c3ccc(C)o3)C2c2cccc(Oc3ccccc3)c2)no1 (configuration not stated) | 26µM* | ? | 3 | i | i | 7%
C#CCn1c(S(=O)(=O)Cc2ccc(F)cc2)nc(-c2ccccc2)c1-c1ccccc1 | ? | ? | -7 | 5.2µM* | 16µM* | -3%
O=C(Nc1nnc(SCc2ccc(F)cc2)s1)c1ccccn1 | ? | 13µM* | 5 | ? | ? | -8%
COc1ccc(-c2c(C)nn3c(N4CCN(c5cc(Cl)ccc5C)CC4)cc(C)nc23)cc1OC | . | . | . | i | i | .
O=C(Nc1cccc([N+](=O)[O-])c1)Nc1ccc2c(c1)CCC2 | 16% | 28% | 4 | 23µM* | ? | -8%
COc1ccc(-c2nnc3n2N=C(C)CS3)cc1 | 1% | -6% | -16 | i | i | 3%
CCOC(=O)/C=c1\s/c(=C\c2ccc3cc(OC)ccc3c2)c(=O)n1CC(=O)NCc1ccc2c(c1)OCO2 | 18% | 5% | -6 | ? | 18µM* | 17%
C#CC[N+](C)(C)CCCCCCCCCC | ? | 21µM* | -16 | i | 3.7µM* | 1%
O=C(Nc1ccc2c(c1)OCCO2)c1ccc(Br)c(S(=O)(=O)N2CCOCC2)c1 | ? | 1% | -4 | ? | i | -4%
Cc1nc2ccccn2c1C(=O)N/N=C/c1ccccc1 | 7% | -3% | 8 | i | i | 0%
C=CCSc1nc2ccccc2n1C(=O)/C=C/c1ccc(OC)c(OC)c1 | 4.1µM* | ? | 3 | i | ? | -8%
CN(C)CCCNC(=O)C[C@H]1C[C@H](C(=O)N2CCCCC2)[C@@]2(C)c3[nH]c4cc(-c5ccco5)ccc4c3CCN2C1=O | ? | 2.1µM* | 0 | i | i | 17%
COc1ccc(CN2C(=O)C(C)Nc3ncnc(N4CCc5ccccc5C4)c32)cc1 (configuration not stated) | . | . | . | ? | 2.3µM* | .
COc1ccccc1NCc1ccc([N+](=O)[O-])s1 | 5% | 2% | -7 | i | i | 2%
